Experimental findings from PubChem BioAssay (Tox21) are described below.

Inconclusive results are not listed. Values without a mark were called inactive. The source made the active and inactive calls. Calls follow the shape of the dose curve; as a rule, active = well fitted cell-killing curve with a large enough effect in the repeat runs; inconclusive = weak or mixed curves, or effect the other way; inactive = flat fitted curve, though single readings scatter.
% is scaled to controls: 0 for no effect and ±100 for the full control effect; potency is read from the fitted curve at half-maximal effect.

The first test can be described thus: cAMP Responsive Elements (CRE) small molecule antagonists, cell-based qHTS assay: qHTS cell viability counter screen (AID 2060913). Also: nearly all actives have a fitted effect of over 40% in size. The conditions noted are these: CRE-bla HEK293T viability, CellTiter-Glo luminescence, 5 h; series mostly up to 92.4 µM; viability change, negative = cytotoxic: at the top concentration. The method in brief: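 HEK293T CRE-bla, 2,000 cells/well, 18 h preincubation; cpd in DMSO + NKH477 0.25 uM final, 3 h 37 C/5% CO2; LiveBLAzer 2 h RT, then CellTiter-Glo 30 min RT, luminescence.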
For `CC(C)=CCN1CC[C@@]2(C)c3cc(O)ccc3C[C@@H]1[C@@H]2C`, the “viability change, negative = cytotoxic” value was -7.83%.

On to `O=[N+]([O-])c1cc(Cl)c(Cl)cc1Cl`, for which the “viability change, negative = cytotoxic” value is -9.18%.

On to `CCCOC(=O)c1cncn1C(C)c1ccccc1` (stereo not given), for which the “viability change, negative = cytotoxic” value is 6.35% [at 42.5 µM].

On to `Sc1ccccc1`, for which the Potency result is “inactive”.

In the case of `COP(=S)(OC)Oc1c(Cl)cc(C)cc1Cl`, the “viability change, negative = cytotoxic” value is -0.282%.

For `CCCN(CCOc1c(Cl)cc(Cl)cc1Cl)C(=O)n1ccnc1`, the Potency result was “inactive”.

As for `CC(Cl)(Cl)Cl`, the “viability change, negative = cytotoxic” value was -6.21%.

As for `CC(C)(C)N(NC(=O)c1ccc(Cl)cc1)C(=O)c1ccccc1`, the “viability change, negative = cytotoxic” value is 0.7%.

In the case of `COC(=O)N(C(=O)N1CO[C@@]2(C(=O)OC)Cc3cc(Cl)ccc3C2=N1)c1ccc(OC(F)(F)F)cc1`, the “viability change, negative = cytotoxic” value is -16.1%.

For the compound `CCCCOC(=O)CCC(=O)OCCCC`, the “viability change, negative = cytotoxic” value was 2.1%.

Consider `CC(=O)[O-].CC(=O)[O-].O.O.[Zn+2]`, for which the “viability change, negative = cytotoxic” value is -11.6%.

For `O=S(=O)(c1ccc(O)cc1)c1ccc(O)cc1`, the Potency result was “inactive”.

In the case of `COP(N)(=O)SC` (stereo not given), the Potency result is “inactive”.

Take `COc1cc(C=O)cc2c1[C@H](COC(N)=O)[C@]1(OC(C)=O)ON2C[C@H]2[C@@H]1N2C(C)=O`: the “viability change, negative = cytotoxic” value was 12.1%.

For the compound `BrCC(Br)(Br)Br`, the “viability change, negative = cytotoxic” value is -3.73%.

Turning to `CN1CC[C@]23c4c5ccc(O)c4O[C@H]2[C@@H](O)C=C[C@H]3[C@H]1C5`, the “viability change, negative = cytotoxic” value was 4.75%.

`ClC(Cl)(Cl)c1ccccc1`: the Potency entry is “inactive”.

With `Oc1ccccc1Br`, the “viability change, negative = cytotoxic” value is 26.1%.

On to `CC(C)(C)OOC(=O)c1ccccc1`, for which the Potency entry is “inactive”.

For the compound `CCCCC(CC)CO[N+](=O)[O-]` (stereo not given), the “viability change, negative = cytotoxic” value is -5.32%.

Take `CN1C(=O)[C@@H](NC(=O)c2cc3ccccc3[nH]2)N=C(c2ccccc2)c2ccccc21`: the “viability change, negative = cytotoxic” value is -0.369% [at 42.5 µM].

Take `c1ccc2c(c1)-c1cccc3cccc-2c13`: the Potency result was “inactive”.

For `Cc1ccn2nc(S(=O)(=O)Nc3c(F)cccc3F)nc2n1`, the “viability change, negative = cytotoxic” value is 7.46%.

In the case of `CCCN(CC)CC1COC2(CCC(C(C)(C)C)CC2)O1` (stereo not given), the “viability change, negative = cytotoxic” value was 3.06%.

As for `O=C1CC(=O)NC(=O)N1`, the “viability change, negative = cytotoxic” value was -0.326%.

For the compound `CCN(CC)C(=S)[S-].CCN(CC)C(=S)[S-].[Zn+2]`, the Potency is 6.8 µM (active).

Consider `CCOP(OCC)OCC`, for which the Potency entry was “inactive”.

Consider `C=CCc1ccc(OC)cc1`, for which the Potency entry is “inactive”.

On to `CC(C)(C)OO`, for which the “viability change, negative = cytotoxic” value was 0.523%.

For the compound `C#CC(C)(C)O`, the “viability change, negative = cytotoxic” value was -8.3%.

As to `CCC[CH2][Sn]([CH2]CCC)([CH2]CCC)[O]C(=O)c1ccccc1`, the Potency is 5.7 µM (active).

`Clc1ccc2ccccc2c1`: the “viability change, negative = cytotoxic” value was -5.1%.

Consider `O=c1oc2ccccc2c(O)c1C(CC(O)c1ccc(-c2ccc(Br)cc2)cc1)c1ccccc1` (stereo not given), for which the Potency entry is “inactive”.

As for `ClCC(Cl)Cl`, the “viability change, negative = cytotoxic” value was -7.41%.

For the compound `CCC1(c2ccccc2)C(=O)NC(=O)NC1=O`, the “viability change, negative = cytotoxic” value is 2.13%.

Take `CC(O)CCl` (stereo not given): the “viability change, negative = cytotoxic” value was 2.25%.

As for `N#CC1(N=NC2(C#N)CCCCC2)CCCCC1`, the “viability change, negative = cytotoxic” value was 16.5%.

For the compound `Cc1nc2ccccc2c(=O)n1-c1ccccc1Cl`, the “viability change, negative = cytotoxic” value is -0.647%.

Turning to `CC(C)C1(C)N=C(c2nc3ccccc3cc2C(=O)O)NC1=O` (stereo not given), the Potency result is “inactive”.

With `COC(C)(C)CCC[C@H](C)C/C=C/C(C)=C/C(=O)OC(C)C`, the “viability change, negative = cytotoxic” value was -3.77%.

A short description of the next test: cAMP Responsive Elements (CRE) small molecule agonists, cell-based qHTS assay: qHTS cell viability counter screen (AID 2060914).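 Also: viability read after 3 h of compound exposure; nearly all actives have a fitted effect of over 50% in size.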 The conditions noted are these: CRE-bla HEK293T viability, CellTiter-Glo luminescence, 5 h; series mostly up to 92.4 µM; activity change, negative = cytotoxicity: at the top concentration. The method in brief:
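CRE-bla HEK 293T cells, plated 18 h at 37 °C, were exposed to compounds for 3 h at 37 °C/5% CO2. Viability was then measured in the same wells by CellTiter-Glo luminescence after 30 min at room temperature.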
Background: qHTS replaces the single test concentration by a dilution series.
Regarding `CC(C)=CCN1CC[C@@]2(C)c3cc(O)ccc3C[C@@H]1[C@@H]2C`, the “activity change, negative = cytotoxicity” value was 0.368%.

With `O=[N+]([O-])c1cc(Cl)c(Cl)cc1Cl`, the “activity change, negative = cytotoxicity” value was 6.61%.

On to `CCCOC(=O)c1cncn1C(C)c1ccccc1` (stereo not given), for which the “activity change, negative = cytotoxicity” value was 0.221% [at 42.5 µM].

Consider `Sc1ccccc1`, for which the Potency result was “inactive”.

Regarding `COP(=S)(OC)Oc1c(Cl)cc(C)cc1Cl`, the “activity change, negative = cytotoxicity” value is 3.43%.

`CCCN(CCOc1c(Cl)cc(Cl)cc1Cl)C(=O)n1ccnc1`: the Potency result was “inactive”.

On to `CC(Cl)(Cl)Cl`, for which the “activity change, negative = cytotoxicity” value was -1.53%.

As for `CC(C)(C)N(NC(=O)c1ccc(Cl)cc1)C(=O)c1ccccc1`, the “activity change, negative = cytotoxicity” value is 12.1%.

On to `COC(=O)N(C(=O)N1CO[C@@]2(C(=O)OC)Cc3cc(Cl)ccc3C2=N1)c1ccc(OC(F)(F)F)cc1`, for which the “activity change, negative = cytotoxicity” value is 5.36%.

As to `CCCCOC(=O)CCC(=O)OCCCC`, the “activity change, negative = cytotoxicity” value was 2.76%.

In the case of `CC(=O)[O-].CC(=O)[O-].O.O.[Zn+2]`, the “activity change, negative = cytotoxicity” value is -6.4%.

Regarding `O=S(=O)(c1ccc(O)cc1)c1ccc(O)cc1`, the Potency entry is “inactive”.

For the compound `COP(N)(=O)SC` (stereo not given), the Potency result is “inactive”.

On to `COc1cc(C=O)cc2c1[C@H](COC(N)=O)[C@]1(OC(C)=O)ON2C[C@H]2[C@@H]1N2C(C)=O`, for which the “activity change, negative = cytotoxicity” value was 18.4%.

For `BrCC(Br)(Br)Br`, the “activity change, negative = cytotoxicity” value is -1.16%.

`CN1CC[C@]23c4c5ccc(O)c4O[C@H]2[C@@H](O)C=C[C@H]3[C@H]1C5`: the “activity change, negative = cytotoxicity” value is 1.45%.

In the case of `ClC(Cl)(Cl)c1ccccc1`, the Potency result is “inactive”.

As for `Oc1ccccc1Br`, the “activity change, negative = cytotoxicity” value was -1.3%.

For `CC(C)(C)OOC(=O)c1ccccc1`, the Potency entry is “inactive”.

With `CCCCC(CC)CO[N+](=O)[O-]` (stereo not given), the “activity change, negative = cytotoxicity” value was -0.139%.

Regarding `CN1C(=O)[C@@H](NC(=O)c2cc3ccccc3[nH]2)N=C(c2ccccc2)c2ccccc21`, the “activity change, negative = cytotoxicity” value is 4.95% [at 42.5 µM].

Turning to `c1ccc2c(c1)-c1cccc3cccc-2c13`, the Potency result was “inactive”.

Consider `Cc1ccn2nc(S(=O)(=O)Nc3c(F)cccc3F)nc2n1`, for which the “activity change, negative = cytotoxicity” value was 4.77%.

On to `CCCN(CC)CC1COC2(CCC(C(C)(C)C)CC2)O1` (stereo not given), for which the “activity change, negative = cytotoxicity” value was -1.31%.

In the case of `O=C1CC(=O)NC(=O)N1`, the “activity change, negative = cytotoxicity” value is 12.7%.

With `CCN(CC)C(=S)[S-].CCN(CC)C(=S)[S-].[Zn+2]`, the Potency is 19.2 µM (active).

Take `CCOP(OCC)OCC`: the Potency entry was “inactive”.

Take `C=CCc1ccc(OC)cc1`: the Potency entry is “inactive”.

`CC(C)(C)OO`: the “activity change, negative = cytotoxicity” value was -13.1%.

Turning to `C#CC(C)(C)O`, the “activity change, negative = cytotoxicity” value was -10.3%.

For the compound `CCC[CH2][Sn]([CH2]CCC)([CH2]CCC)[O]C(=O)c1ccccc1`, the Potency is 5.45 µM (active).

Take `Clc1ccc2ccccc2c1`: the “activity change, negative = cytotoxicity” value is 9.65%.

As for `O=c1oc2ccccc2c(O)c1C(CC(O)c1ccc(-c2ccc(Br)cc2)cc1)c1ccccc1` (stereo not given), the Potency result is “inactive”.

On to `ClCC(Cl)Cl`, for which the “activity change, negative = cytotoxicity” value was 3.66%.

As to `CCC1(c2ccccc2)C(=O)NC(=O)NC1=O`, the “activity change, negative = cytotoxicity” value was 2.93%.

`CC(O)CCl` (stereo not given): the “activity change, negative = cytotoxicity” value was 9.05%.

On to `N#CC1(N=NC2(C#N)CCCCC2)CCCCC1`, for which the “activity change, negative = cytotoxicity” value was -1.31%.

Turning to `Cc1nc2ccccc2c(=O)n1-c1ccccc1Cl`, the “activity change, negative = cytotoxicity” value is -0.0903%.

For `CC(C)C1(C)N=C(c2nc3ccccc3cc2C(=O)O)NC1=O` (stereo not given), the Potency result is “inactive”.

Turning to `COC(C)(C)CCC[C@H](C)C/C=C/C(C)=C/C(=O)OC(C)C`, the “activity change, negative = cytotoxicity” value was 0.239%.
